Screens from PubChem BioAssay.
Gal4-VP16 FLuc: counter-screen for ROR gamma inhibitors: Gal4-VP16 reporter; Drosophila S2 Gal4-VP16 UAS-luciferase, luminescence, 20 h; Potency, µM (series often up to 53.6 µM), for inactives: top-dose activity, negative = inhibition, most hits filed as inhibitors; 310,000 tested, 3.5% active;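 also: Gal4-VP16 expression switched on by copper sulfate through the metallothionein promoter; nearly all actives have a fitted effect of over 50% in size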
RORgamma inh: inhibitors of mouse ROR gamma transcriptional activity | P51450 | Potency, µM (top dose mostly 53.6 µM), for the others: top-dose activity change, negative = inhibition, most hits filed as inhibitors | Drosophila S2 Gal4-RORgamma UAS-luciferase reporter, 20 h | 310,000 tested, 5.4% active; also: nearly all actives have a fitted effect of over 60% in size
Target sequence (P51450 whole entry, looked up, the tested form may be a part): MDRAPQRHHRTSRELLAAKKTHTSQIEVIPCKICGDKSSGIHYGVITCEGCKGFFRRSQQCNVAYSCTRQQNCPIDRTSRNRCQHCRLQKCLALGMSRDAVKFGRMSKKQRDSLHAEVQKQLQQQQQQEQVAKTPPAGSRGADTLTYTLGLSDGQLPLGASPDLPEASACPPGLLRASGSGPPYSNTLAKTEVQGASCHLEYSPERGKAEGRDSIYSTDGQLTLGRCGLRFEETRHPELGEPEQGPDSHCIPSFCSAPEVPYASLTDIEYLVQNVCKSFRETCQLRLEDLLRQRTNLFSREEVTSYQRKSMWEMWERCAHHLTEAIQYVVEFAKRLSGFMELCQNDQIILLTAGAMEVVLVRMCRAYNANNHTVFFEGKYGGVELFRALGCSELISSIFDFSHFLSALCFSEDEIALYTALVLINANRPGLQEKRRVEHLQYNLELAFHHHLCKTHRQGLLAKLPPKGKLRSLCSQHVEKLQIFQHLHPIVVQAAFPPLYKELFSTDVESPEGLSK
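Stably transfected Drosophila Schneider cells are the test system, with ROR gamma fused to Gal4 and luciferase under UAS control; luminescence is read after 20 hr of 700 uM copper sulfate induction at ambient temperature.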
KinaseGlo FLuc: blocks Kinase-Glo luciferase, a counter-screen artifact. Kinase-Glo luciferase, ATP luminescence, 8 min. Potency, µM (highest dose often 38.3 µM), for the others: at the top dose activity change, negative = inhibition, actives largely listed as inhibitors. 200,000 tested, 0.28% active. AID 1379; also: nearly all actives have a fitted effect of over 60% in size
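Compound is pinned into ATP-containing buffer (10 uM ATP, imidazole pH 7.2, 7 mM MgCl2). Kinase-Glo luciferase reagent is then added. Light output is recorded following an 8-min room-temperature incubation.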
* = called active by the depositor; u = inconclusive; x = no result given; [ ] = another dose, or the depositor's remark. The list is not random: actives were taken first. Their share in the collection is about 6.4%. Calls follow the shape of the dose curve; as a rule, active = well fitted curve in the direction sought with a large enough effect; inconclusive = small, poorly fitted or top-dose-only effect, or another doubt; inactive = no such curve, though single readings can be large; an effect the other way counts as inactive or inconclusive. % is scaled to controls: 0 for no effect and ±100 for the full control effect; potency is read from the fitted curve at half-maximal effect.

SMILES | Gal4-VP16 FLuc | RORgamma inh | KinaseGlo FLuc
CCCCC1=NN(C(=O)c2ccncc2)C(O)(C(F)(F)F)C1 (stereo unspecified) | u | -15% | x
CC1CN(C(=O)CCC(=O)NCc2ccccc2)c2ccccc2S1 (stereo unspecified) | -5% | -17% | x
CC(C)CC(=O)NC(=S)Nc1nc(-c2ccc(Cl)cc2)cs1 | u | 8.9µM* | 0%
Clc1ccc(Nc2cc(-c3ccccc3)nc3ncnn23)cc1 | -3% | -44% | x
Cc1cc(C)nc(N/N=C/c2ccccc2OCc2ccccc2)n1 | u | 8.9µM* | 0%
Cc1cc(C(=O)COC(=O)c2ccc(N)c([N+](=O)[O-])c2)c(C)n1-c1ccc2c(c1)OCO2 | u | u | -1%
COc1ccccc1NC(=S)N(CCc1c(C)[nH]c2ccccc12)Cc1cccs1 | -4% | u | 5%
Cc1ccc(NC(=S)NC2CCN(Cc3ccccc3)CC2)cc1C | u | 11µM* | -2%
CCOC(=O)c1c(NC(=O)c2ccccc2N(C)S(=O)(=O)c2ccccc2)sc2c1CCCC2 | -13% | 9% | 0%
Clc1ccc(CNc2nc(CN3CCOCC3)nc3scc(-c4ccccc4)c23)cc1 | 8.9µM* | 11µM* | 1%
CCCCc1ccc(NC(=S)Nc2ccc(Nc3ccc(OC)cc3)cc2)cc1 | 1.6µM* | 1.1µM* | 0%
Cc1ccc(-n2c(-c3ccccc3)n[nH]c2=S)cc1 | 5.6µM* | 3.2µM* | 5%
CCN(CC)S(=O)(=O)c1ccc(C)c(NC(=S)N2CCN(C/C=C/c3ccccc3)CC2)c1 | u | 13µM* | -2%
CCn1c(=S)[nH]c2scc(-c3cccs3)c2c1=O | 3.2µM* | 0.71µM* | 0%
CC(=O)c1ccc(OCc2ccc(Oc3c(Cl)cccc3[N+](=O)[O-])cc2)cc1 | 20µM* | u | -2%
O=c1c2ccccc2cnn1CCOc1ccccc1 | 4µM* | 4.5µM* | 8.9µM*
CCOC(=O)CC(=O)CSc1ncnc2c1nnn2-c1ccccc1 | 1% | u | x
COC(=O)C1(C(=O)OC)CC2=CC(CC2=O)Cc2ccccc2[C@@H]1C[N+](=O)[O-] (stereo partly specified) | -3% | 16% | 2%
COc1ccc2c(c1)C(=O)[C@@H](OC(=O)Nc1cc(OC)c(OC)c(OC)c1)[C@H](c1ccc(OC)c(Br)c1)O2 | -4% | -40% | -1%
N[C@H](C(=O)O)[C@@H](O)c1cnc[nH]1 | x | x | -2%[7.66 µM]
C[C@@H](C(=O)Nc1ccc2ccccc2c1)[C@@H]1C[C@@]1(C)[C@@H](NS(=O)(=O)c1ccccc1)c1ccccc1 | -9% | 42% | 1%
Cc1ccc(-c2nc(Nc3cccc(C)c3)sc2CC(=O)O)cc1 | -8% | 11µM* | x
Cc1ccc(NC(=O)O/N=C/c2c(C)nn(C(C)(C)C)c2C)cc1Cl | 0.28µM* | 0.28µM* | x
CC(=O)c1ccc(NC(=S)NC(=O)Cc2ccc(Cl)cc2)cc1 | -9% | u | x
CC(Sc1ccccc1)C(=O)N1CCN(S(=O)(=O)c2cccc(Br)c2)CC1 (stereo unspecified) | -2% | 23% | x
SMILES | Gal4-VP16 FLuc | RORgamma inh | KinaseGlo FLuc
O=c1c(Cl)nc2cc(Cl)ccc2n1CCNc1ncc(C(F)(F)F)cc1Cl | 5µM* | 11µM* | 3%
Cc1ccccc1C1CC(=O)Oc2ccc(C(C)(C)C)cc21 (stereo unspecified) | -5% | 13% | -1%[39.9 µM]
Cc1ccc2c(c1)Oc1ccc([N+](=O)[O-])cc1C(=O)N2 | 5% | -5% | 0%
Cc1cccc(CC2SC(N3CCN(c4ccccc4)CC3)=NC2=O)c1 (stereo unspecified) | 3% | 1% | 2%
COc1ccc(/C=N/NC(=O)c2c(C)nc3ccc(Br)cn23)cc1OC | -19% | 5% | x
O=C(CSc1nc2ccc([N+](=O)[O-])cc2[nH]1)c1ccc2ccccc2c1 | 3% | -2% | -1%
Cc1ccc(C)c(N2CN(CCC3=CCCCC3)CNC2=S)c1 | 4.5µM* | 3.2µM* | x
O=C(O)c1nn(CC(=O)N2CCC(Cc3ccccc3)CC2)c(=O)c2ccccc12 | 0% | 39% | x
CCn1c(SCC(=O)NCc2ccco2)nc2ccccc2c1=O | 20% | 0% | -2%
CCOc1ccc(C(C)=O)cc1COC(=O)CCc1cc(OC)c(OC)c(OC)c1 | 5% | u | x
O=C(Cc1ccccc1)NCc1n[nH]c(=S)n1-c1ccccc1 | 14% | -33% | -4%
COc1ccccc1/C=C/c1ccc2cccc(O)c2n1 | u | 4µM* | x
O=C(CBr)N1CCc2ccccc2C(c2ccccc2)C1 (stereo unspecified) | 0% | u | x
O=[N+]([O-])c1ccc(/C=N/N2CCN(Cc3ccccc3)CC2)cc1 | -12% | u | x
COc1ccccc1/C=C\C=N\NC(=O)c1ccco1 | u | u | 4%
CCOC(=O)c1nc(C)n(-c2cc(OC)c(Cl)cc2Cl)n1 | 3% | 18% | 0%
Cc1nc2ccccc2c(=O)n1NC(=O)Cc1ccc([N+](=O)[O-])cc1 | -6% | 19% | 4%
COc1ccccc1/C=C/C(=O)NC(=S)Nc1ccccn1 | 5.6µM* | 4.5µM* | x
CC(NC(=O)CN(C)S(=O)(=O)c1cccc2nsnc12)c1ccccc1 (stereo unspecified) | -1% | 4% | x
CC(=O)Nc1ccc(NC(=S)NC(=O)c2oc3ccccc3c2C)cc1 | -8% | 14% | 0%
Cc1ccccc1NCC(=O)c1ccc(Br)cc1 | -15% | 16% | 9%
N[C@@H](Cc1cccnn1)C(=O)O | x | x | 0%[7.66 µM]
COc1cccc(C(NC(C)=O)c2ccc3cccnc3c2O)c1 (stereo unspecified) | 5µM* | 2.8µM* | x
C/C(O)=C(/C=NCC(=O)O)C(=O)Nc1nccs1 | -6% | 0% | -2%
O=C(Nc1nncs1)C12CC3CC(CC(C3)C1)C2 | 2% | -20% | x
SMILES | Gal4-VP16 FLuc | RORgamma inh | KinaseGlo FLuc
COc1ccc(-n2c(C(C)n3nc(C)c([N+](=O)[O-])c3C)n[nH]c2=S)cc1 (stereo unspecified) | -16% | 5% | 4%
COc1cc(C(=O)NCc2ccco2)c(Br)c(OC)c1OC | 3% | 13% | -2%
CCc1ccccc1NC(=S)N1CCN(c2cccc(OC)c2)CC1 | u | 10µM* | x
CCOC(=O)Nc1cccc(Cl)c1C | 5% | 1% | -8%
CSc1ccc(Cl)c(C(=O)Nc2ccc(Cl)cn2)c1 | -8% | -8% | -1%
CC1=CC(=C2C=CC(=O)C=C2)C=C(C)N1C | u | 3% | x
CC(Nc1nc(-c2cccc(Br)c2)cs1)c1nc2cc(Cl)c(N3CCCCC3)cc2n1CCOCCO (stereo unspecified) | -21% | -34% | x
CCCN1CCC(NC(=O)CC2C(=O)NCCN2Cc2cccc(OC)c2)CC1 (stereo unspecified) | 2% | -1% | x
CC(=O)n1nc(-c2ccccc2)nc1NCc1ccc(F)cc1 | 27% | 8% | 0%
O=S(=O)(c1ccc(Br)cc1)N1CCN(c2cc(-c3ccccc3)nc3ncnn23)CC1 | -3% | 2% | 0%
